Activity calls are given as the source filed them. Rule for the calls: active = hit-call score of the fitted dose curve at least 0.9, where 1 is the maximum; inactive = score below 0.9.
Experiments:
Conditions in all cases: mRNA level, 48 h; actives raise or lower the signal
[1] = read-out: Pro-epidermal growth factor (Homo sapiens) (UniProt P01133); assay: LTEA_HepaRG_EGF: Life Technologies and Expression Analysis (LTEA) Assay for Epidermal growth factor (EGF) using HepaRG (AID 2283489)
How it was run: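 EGF expression changes in human HepaRG cells are scored by bidirectional fitting relative to 0.5% DMSO controls. Chemicals are tested at eight half-log concentrations up to 100 uM for 48 h in serum-free induction medium.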

[2] = read-out: Early growth response protein 1 (EGR1) transcription factor, EGR1 (gene 1958); assay: LTEA_HepaRG_EGR1: Life Technologies and Expression Analysis (LTEA) Assay for Early growth response protein 1 (EGR1) transcription factor using HepaRG (AID 2283490)
How it was run: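 EGR1 transcript levels quantified by qRT-PCR (Fluidigm arrays) against three housekeeping genes after 48 h chemical exposure of HepaRG cells. Eight-point half-log series topping at 100 uM, 0.5% DMSO vehicle, analyzed for gain or loss.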

[3] = read-out: Ezrin (EZR), EZR (gene 7430); assay: LTEA_HepaRG_EZR: Life Technologies and Expression Analysis (LTEA) Assay for Ezrin (EZR) using HepaRG (AID 2283491)
How it was run: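 Differentiated human HepaRG cells, 48 h after plating, were exposed in serum-free induction medium for 48 hours to eight half-log concentrations up to 100 uM in 0.5% DMSO. EZR mRNA was measured by TaqMan qRT-PCR, normalized to ACTB, GAPDH and POLR2A, and fitted bidirectionally against DMSO.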

[4] = read-out: Cytochrome P450 3A7 (Homo sapiens) (UniProt P24462); assay: LTEA_HepaRG_CYP3A7: Life Technologies and Expression Analysis (LTEA) Assay for CYP3A7 using HepaRG (AID 2283492)
How it was run: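 Cells were thawed, plated, cultured 48 h, then treated for a further 48 h with chemicals (eight-point half-log series from 100 uM, 0.5% DMSO). RNA was isolated and CYP3A7 expression quantified by qRT-PCR normalised to ACTB, GAPDH and POLR2A.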

CYP3A5 (gene 1577) = assay: LTEA_HepaRG_CYP3A5: Life Technologies and Expression Analysis (LTEA) Assay for CYP3A5 using HepaRG (AID 2283493)
How it was run: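 Human HepaRG hepatic cells receive 48 h chemical treatment at eight concentrations (half-log steps from 100 uM) in 0.5% DMSO. Expression of CYP3A5 is quantified by Fluidigm qRT-PCR and normalized to three reference genes.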

[5] = read-out: Fatty Acid-Binding Protein 1 (FABP1), FABP1 (gene 2168); assay: LTEA_HepaRG_FABP1: Life Technologies and Expression Analysis (LTEA) Assay for Fatty Acid-Binding Protein 1 (FABP1) using HepaRG (AID 2283494)
How it was run: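 FABP1 expression by TaqMan qRT-PCR, normalised to three housekeeping genes, in HepaRG cells after 48 h chemical treatment. Eight-point half-log series topping at 100 uM in 0.5% DMSO, duplicates; gain or loss fitted relative to vehicle.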

[6] = read-out: Cytochrome P450 7A1 (Homo sapiens) (UniProt P22680); assay: LTEA_HepaRG_CYP7A1: Life Technologies and Expression Analysis (LTEA) Assay for Cytochrome P450 7A1 (CYP7A1) using HepaRG (AID 2283496)
How it was run: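 HepaRG, 48 h exposure, 8-pt half-log series from 100 uM, 0.5% DMSO vehicle, duplicates. Readout: TaqMan qRT-PCR mRNA vs three housekeeping genes; bidirectional curve fit against DMSO baseline.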

[7] = read-out: Glutathione S-Transferase (GSTA2), GSTA2 (gene 2939); assay: LTEA_HepaRG_GSTA2: Life Technologies and Expression Analysis (LTEA) Assay for Glutathione S-Transferase (GSTA2) using HepaRG (AID 2283497)
How it was run: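 GSTA2 transcript levels came from Fluidigm TaqMan qRT-PCR normalized to three housekeeping genes, fitted in both directions against DMSO. HepaRG cultures received chemicals for 48 h in serum-free induction medium (0.5% DMSO), 8 half-log concentrations up to 100 uM, duplicate.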

[8] = read-out: Glutamate-cysteine ligase catalytic (GCLC), GCLC (gene 2729); assay: LTEA_HepaRG_GCLC: Life Technologies and Expression Analysis (LTEA) Assay for Glutamate-cysteine ligase catalytic (GCLC) using HepaRG (AID 2283498)
How it was run: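 Expression by TaqMan qRT-PCR, normalized to three housekeeping genes (ACTB, GAPDH, POLR2A), with up- or down-regulation fitted against DMSO. HepaRG cells dosed in duplicate for 48 h with 8 half-log concentrations up to 100 uM, vehicle 0.5% DMSO.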

[9] = read-out: growth arrest and DNA damage 45 (GADD45G), GADD45G (gene 10912); assay: LTEA_HepaRG_GADD45G: Life Technologies and Expression Analysis (LTEA) Assay for growth arrest and DNA damage 45 (GADD45G) using HepaRG (AID 2283499)
How it was run: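 Human hepatic HepaRG line treated 48 h with chemicals (eight concentrations, half-log steps from 100 uM); transcript induction or repression of GADD45G scored by qRT-PCR versus DMSO vehicle.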

[10] = read-out: Glutathione S-transferase M3 (GSTM3), GSTM3 (gene 2947); assay: LTEA_HepaRG_GSTM3: Life Technologies and Expression Analysis (LTEA) Assay for Glutathione S-transferase M3 (GSTM3) using HepaRG (AID 2283501)
How it was run: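 Changes in GSTM3 expression, an oxidative-stress marker, were scored by bidirectional curve fitting against 0.5% DMSO vehicle. Human HepaRG cultures received chemicals for 48 h in duplicate, highest concentration 100 uM with half-log dilutions.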

[11] = read-out: Heat shock 70 kDa protein 1 (HSPA1A), gene 3303; assay: LTEA_HepaRG_HSPA1A: Life Technologies and Expression Analysis (LTEA) Assay for Heat shock 70 kDa protein 1 (HSPA1A) using HepaRG (AID 2283502)
How it was run: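 Cells were plated and cultured for 48 h, then switched to serum-free induction medium. Chemicals were added at eight half-log concentrations up to 100 uM for 48 h. RNA was then isolated and HSPA1A measured by qRT-PCR with bidirectional curve fitting against DMSO.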

[12] = read-out: Hypoxia-inducible factor 1-alpha (Homo sapiens) (UniProt Q16665); assay: LTEA_HepaRG_HIF1A: Life Technologies and Expression Analysis (LTEA) Assay for Hypoxia-inducible factor 1 (HIF1A) Trancription factor using HepaRG (AID 2283503)
How it was run: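 HIF1A transcript level read by qRT-PCR (ACTB, GAPDH, POLR2A normalization) after 48 h chemical exposure of HepaRG cultures. Eight half-log concentrations, top 100 uM, 0.5% DMSO vehicle, duplicates; bidirectional curve fit against DMSO baseline.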

[13] = read-out: 3-Hydroxy-3-Methylglutaryl-CoA Synthase 2 (HMGCS2), HMGCS2 (gene 3158); assay: LTEA_HepaRG_HMGCS2: Life Technologies and Expression Analysis (LTEA) Assay for 3-Hydroxy-3-Methylglutaryl-CoA Synthase 2 (HMGCS2) using HepaRG (AID 2283504)
How it was run: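 Expression of HMGCS2 in human HepaRG liver cells is measured by qRT-PCR 48 h after dosing (highest 100 uM, half-log series, 0.5% DMSO). Values come from bidirectional concentration-response fitting with DMSO as baseline.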

HGF (gene 3082) = assay: LTEA_HepaRG_HGF: Life Technologies and Expression Analysis (LTEA) Assay for Hepatocyte Growth Facto (HGF) using HepaRG (AID 2283505)
How it was run: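 Gain or loss of HGF mRNA in human HepaRG liver cells after 48 h chemical exposure; eight concentrations up to 100 uM with 0.5% DMSO vehicle, quantified by TaqMan qRT-PCR.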

[14] = read-out: Insulin Like Growth Factor 1 (IGF1), IGF1 (gene 3479); assay: LTEA_HepaRG_IGF1: Life Technologies and Expression Analysis (LTEA) Assay for Insulin Like Growth Factor 1 (IGF1) using HepaRG (AID 2283506)
How it was run: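 Cells are thawed, plated and cultured 48 h, then exposed in duplicate to chemical (highest 100 uM, half-log steps, 0.5% DMSO) for another 48 h. Total RNA is analysed by Fluidigm qRT-PCR for IGF1 expression relative to vehicle.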

[15] = read-out: Intercellular Adhesion Molecule 1 (ICAM1), ICAM1 (gene 3383); assay: LTEA_HepaRG_ICAM1: Life Technologies and Expression Analysis (LTEA) Assay for Intercellular Adhesion Molecule 1 (ICAM1) using HepaRG (AID 2283507)
How it was run: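 Gain or loss of transcript in HepaRG hepatic cells is quantified by qRT-PCR after 48 h chemical exposure (up to 100 uM, half-log steps), with DMSO as baseline.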

[16] = read-out: Insulin-like growth factor-binding protein 1 (IGFBP1), IGFBP1 (gene 3484); assay: LTEA_HepaRG_IGFBP1: Life Technologies and Expression Analysis (LTEA) Assay for Insulin-like growth factor-binding protein 1 (IGFBP1) using HepaRG (AID 2283508)
How it was run: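 mRNA induction or loss was quantified by qRT-PCR after 48 h chemical exposure of human HepaRG cells, with 0.5% DMSO as vehicle and baseline. Concentration-response over eight points up to 100 uM.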

[17] = read-out: Cytochrome P450 4A22 (Homo sapiens) (UniProt Q5TCH4); assay: LTEA_HepaRG_CYP4A22: Life Technologies and Expression Analysis (LTEA) Assay for Cytochrome P450 4A22 (CYP4A22) using HepaRG (AID 2283495)
How it was run: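 Cryopreserved HepaRG cells, plated and cultured 48 h, then switched to serum-free induction medium and treated 48 h (duplicates, up to 100 uM, half-log steps, 0.5% DMSO). Expression change of CYP4A22 was fitted bidirectionally against vehicle.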

[18] = read-out: Glutamate-cysteine ligase regulatory (GCLM), GCLM (gene 2730); assay: LTEA_HepaRG_GCLM: Life Technologies and Expression Analysis (LTEA) Assay for Glutamate-cysteine ligase regulatory (GCLM) using HepaRG (AID 2283500)
How it was run: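 Endpoint is GCLM transcript level by qRT-PCR, normalized to three housekeeping genes, after 48 h chemical exposure of human HepaRG cells (0.5% DMSO vehicle, top 100 uM, half-log dilutions). Fitting was bidirectional relative to DMSO.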

Measured: AC50

Hypoxia-inducible factor 1-alpha (Homo sapiens), sequence (Q16665 whole entry, looked up): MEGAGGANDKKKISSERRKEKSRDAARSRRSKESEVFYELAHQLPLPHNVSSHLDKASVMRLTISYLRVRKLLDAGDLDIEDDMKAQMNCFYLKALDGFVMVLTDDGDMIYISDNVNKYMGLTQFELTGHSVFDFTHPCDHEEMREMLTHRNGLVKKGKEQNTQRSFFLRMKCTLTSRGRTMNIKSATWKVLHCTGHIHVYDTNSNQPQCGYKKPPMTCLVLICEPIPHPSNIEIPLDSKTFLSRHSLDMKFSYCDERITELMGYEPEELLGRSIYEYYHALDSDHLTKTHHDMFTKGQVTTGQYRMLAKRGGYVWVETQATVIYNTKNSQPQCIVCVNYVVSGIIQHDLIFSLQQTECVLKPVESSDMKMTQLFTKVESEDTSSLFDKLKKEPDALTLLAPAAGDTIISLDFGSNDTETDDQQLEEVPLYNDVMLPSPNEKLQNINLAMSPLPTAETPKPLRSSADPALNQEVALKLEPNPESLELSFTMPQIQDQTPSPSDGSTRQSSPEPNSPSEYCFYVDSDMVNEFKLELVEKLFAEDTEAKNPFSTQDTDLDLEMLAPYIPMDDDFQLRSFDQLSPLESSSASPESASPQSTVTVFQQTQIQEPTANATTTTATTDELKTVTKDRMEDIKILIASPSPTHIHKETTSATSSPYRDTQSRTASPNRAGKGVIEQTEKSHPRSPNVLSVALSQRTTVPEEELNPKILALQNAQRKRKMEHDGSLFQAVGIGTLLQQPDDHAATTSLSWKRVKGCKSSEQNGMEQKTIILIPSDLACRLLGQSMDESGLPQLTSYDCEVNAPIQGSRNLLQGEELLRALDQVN
Cytochrome P450 3A7 (Homo sapiens), sequence (P24462 whole entry, looked up): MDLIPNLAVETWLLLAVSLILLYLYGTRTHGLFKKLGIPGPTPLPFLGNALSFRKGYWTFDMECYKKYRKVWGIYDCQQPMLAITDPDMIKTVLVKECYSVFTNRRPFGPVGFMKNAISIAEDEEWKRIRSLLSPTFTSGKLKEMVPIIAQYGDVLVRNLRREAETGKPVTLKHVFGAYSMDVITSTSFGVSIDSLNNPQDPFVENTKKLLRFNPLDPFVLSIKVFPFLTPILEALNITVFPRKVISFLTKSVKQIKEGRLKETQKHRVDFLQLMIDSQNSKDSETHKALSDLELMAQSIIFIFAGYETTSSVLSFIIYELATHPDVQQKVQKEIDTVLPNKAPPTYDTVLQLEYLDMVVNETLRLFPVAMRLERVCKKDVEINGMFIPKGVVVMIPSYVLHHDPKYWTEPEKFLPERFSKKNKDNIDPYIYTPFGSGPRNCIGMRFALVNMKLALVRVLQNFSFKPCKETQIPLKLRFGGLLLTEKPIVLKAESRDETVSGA

CCSC(=O)N1CCCCCC1
not listed: [17] | [18]
inactive: all other assays above

CCOc1cc(C(C)(C)C)ccc1C1COC(c2c(F)cccc2F)=N1 (stereo not given)
active: [5] 6.69 µM | [17] 33 µM | [6] 26.9 µM | [13] 46.9 µM | [14] 16.6 µM
not listed: [8] | [10]
inactive: all other assays above

CSC(=O)c1c(C(F)F)nc(C(F)(F)F)c(C(=O)SC)c1CC(C)C
active: [4] 12.6 µM | [5] 9.87 µM | [17] 80.7 µM | [7] 88.2 µM | [9] 65.3 µM | [13] 85.8 µM | [14] 66 µM | [16] 49.8 µM
not listed: [8] | [10] | [18]
inactive: all other assays above

Nc1cnn(-c2ccccc2)c(=O)c1Cl
not listed: [8]
inactive: all other assays above

CS(=O)(=O)c1ccc(C(=O)C2C(=O)CCCC2=O)c([N+](=O)[O-])c1
not listed: [8] | [10] | [18]
inactive: all other assays above

CCCC(=NOCC)C1=C(O)CC(CC(C)SCC)CC1=O (stereo not given)
not listed: [10] | [17]
inactive: all other assays above

O=C(O)c1c(Cl)ccc2cc(Cl)cnc12
not listed: [10]
inactive: all other assays above

C=C(C)CN(CC)c1c([N+](=O)[O-])cc(C(F)(F)F)cc1[N+](=O)[O-]
active: [5] 50 µM
not listed: [18]
inactive: all other assays above

CN=C=S
inactive: all assays above

C=CCOC(=O)C(C)(C)OC(=O)c1cc(-n2c(=O)cc(C(F)(F)F)n(C)c2=O)ccc1Cl
active: [4] 11 µM
not listed: [8]
inactive: all other assays above

Cc1nc(N(C)C)nc(OC(=O)N(C)C)c1C
active: [4] 19.9 µM
not listed: [8] | [10]
inactive: all other assays above

CCN(CC)C(=O)C(C)Oc1cccc2ccccc12 (stereo not given)
active: [4] 80.2 µM | [5] 70.4 µM | [17] 78.3 µM | [6] 35.5 µM | [13] 76.9 µM | [14] 66.3 µM
not listed: [8]
inactive: all other assays above

CC(C)Nc1nc(Cl)nc(NC(C)C)n1
active: [4] 2.51 µM | [5] 19.2 µM | [6] 50 µM | [13] 23.6 µM
not listed: [10] | [17]
inactive: all other assays above

CNC(=O)N(C)c1nnc(C(C)(C)C)s1
not listed: [8] | [10] | [12] | [18]
inactive: all other assays above
